Laboratory results: PMC7862700, “An all-to-all approach to the identification of sequence-specific readers for epigenetic DNA modifications on cytosine”

Legend:
Experiment in all cases: DAPPL (digital affinity profiling via proximity ligation, sequencing); 10 mM Tris-HCl pH 7.5, 50 mM NaCl, 1 mM DTT, 4% glycerol, room temperature, 30 min; GST-TFs on glutathione beads, 16-mer random dsDNA library, 0.1% formaldehyde crosslink after washing; high values mean tight binding
Conditions in all cases: protein: recombinant; tags: N-terminal GST; dsDNA, one strand shown
ELK3 = target: T1, ELK3 (Homo sapiens, UniProt P41970 1-407)
T1 sequence: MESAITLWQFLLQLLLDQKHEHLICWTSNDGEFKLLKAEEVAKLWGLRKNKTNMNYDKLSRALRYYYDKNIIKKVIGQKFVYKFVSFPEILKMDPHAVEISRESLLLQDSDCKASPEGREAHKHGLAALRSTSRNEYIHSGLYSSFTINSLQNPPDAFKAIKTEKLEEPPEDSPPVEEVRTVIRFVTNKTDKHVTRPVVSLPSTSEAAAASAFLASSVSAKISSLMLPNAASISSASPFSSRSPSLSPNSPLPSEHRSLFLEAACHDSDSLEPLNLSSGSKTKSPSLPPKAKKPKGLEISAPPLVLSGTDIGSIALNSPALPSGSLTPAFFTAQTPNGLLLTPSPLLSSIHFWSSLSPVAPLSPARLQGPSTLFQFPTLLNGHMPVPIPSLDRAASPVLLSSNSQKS
Outline: (§1)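 Sequencing on an Illumina NextSeq500 followed washing, crosslinking with 0.1% formaldehyde, proximity ligation (BsaI/T4 ligase, 1 h, 37 °C) and PCR amplification of pools that had been incubated for 30 min at room temperature with 200 nmole of a random double-stranded 16-mer DNA library in Tris/NaCl/DTT/glycerol buffer. Each pool held DNA-barcoded human transcription factors, expressed in yeast as GST fusions and captured on glutathione beads, plus a tag-only sample. Binding signal is a hexamer's read frequency for a factor divided by its frequency in the tag-only sample.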

FEV = target: T2, FEV (Homo sapiens, UniProt Q99581 1-238)
T2 sequence: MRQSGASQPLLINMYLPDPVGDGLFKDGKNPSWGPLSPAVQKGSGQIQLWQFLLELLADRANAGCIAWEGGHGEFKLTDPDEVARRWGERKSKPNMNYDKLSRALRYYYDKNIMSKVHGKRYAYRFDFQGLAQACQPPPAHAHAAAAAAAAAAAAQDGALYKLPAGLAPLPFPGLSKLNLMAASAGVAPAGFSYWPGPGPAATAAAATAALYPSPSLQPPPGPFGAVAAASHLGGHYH
Outline: as §1

ELK4 = target: T3, ELK4 (Homo sapiens, UniProt P28324-2 1-405)
T3 sequence: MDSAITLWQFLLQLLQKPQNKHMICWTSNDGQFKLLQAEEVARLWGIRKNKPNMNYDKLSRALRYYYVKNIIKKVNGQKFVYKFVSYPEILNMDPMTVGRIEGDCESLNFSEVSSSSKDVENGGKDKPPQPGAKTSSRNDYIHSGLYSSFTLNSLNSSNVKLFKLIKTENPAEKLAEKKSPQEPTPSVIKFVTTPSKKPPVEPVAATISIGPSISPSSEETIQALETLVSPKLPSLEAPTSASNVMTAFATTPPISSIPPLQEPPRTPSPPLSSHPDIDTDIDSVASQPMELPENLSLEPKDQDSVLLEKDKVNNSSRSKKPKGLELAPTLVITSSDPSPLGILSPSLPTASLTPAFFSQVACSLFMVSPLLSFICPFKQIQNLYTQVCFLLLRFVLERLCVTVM
Outline: as §1

SPDEF = target: T4, SPDEF (Homo sapiens, UniProt O95238 1-335)
T4 sequence: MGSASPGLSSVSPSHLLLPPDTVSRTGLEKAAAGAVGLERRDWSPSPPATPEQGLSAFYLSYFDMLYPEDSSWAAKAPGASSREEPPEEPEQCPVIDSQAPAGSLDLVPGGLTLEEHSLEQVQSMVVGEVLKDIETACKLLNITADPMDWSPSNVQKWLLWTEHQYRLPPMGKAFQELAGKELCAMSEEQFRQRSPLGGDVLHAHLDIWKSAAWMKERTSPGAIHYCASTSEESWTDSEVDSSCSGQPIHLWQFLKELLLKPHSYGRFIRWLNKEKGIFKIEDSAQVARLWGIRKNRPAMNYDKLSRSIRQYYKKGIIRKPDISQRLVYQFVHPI
Outline: as §1

ETV1 = ETV1 (Homo sapiens, UniProt P50549 1-477)
Outline: as §1

ERF = target: T5, ERF (Homo sapiens, UniProt P50548 1-548)
T5 sequence: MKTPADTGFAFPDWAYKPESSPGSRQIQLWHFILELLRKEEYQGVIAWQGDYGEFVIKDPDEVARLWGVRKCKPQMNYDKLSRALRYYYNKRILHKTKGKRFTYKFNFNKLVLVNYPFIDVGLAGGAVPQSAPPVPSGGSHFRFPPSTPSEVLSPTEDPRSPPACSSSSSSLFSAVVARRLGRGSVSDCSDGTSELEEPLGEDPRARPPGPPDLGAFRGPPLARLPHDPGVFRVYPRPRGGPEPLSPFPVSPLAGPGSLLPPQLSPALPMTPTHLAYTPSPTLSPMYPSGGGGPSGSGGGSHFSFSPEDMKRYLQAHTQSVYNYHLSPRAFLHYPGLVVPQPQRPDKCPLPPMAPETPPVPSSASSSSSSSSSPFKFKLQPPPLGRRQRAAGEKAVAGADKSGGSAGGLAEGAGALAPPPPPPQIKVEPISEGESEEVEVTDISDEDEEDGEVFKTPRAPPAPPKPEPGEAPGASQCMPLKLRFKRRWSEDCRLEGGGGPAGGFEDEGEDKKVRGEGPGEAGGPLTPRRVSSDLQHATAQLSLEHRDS
Outline: as §1

ETV3 = target: T6, ETV3 (Homo sapiens, UniProt P41162-2 1-143)
T6 sequence: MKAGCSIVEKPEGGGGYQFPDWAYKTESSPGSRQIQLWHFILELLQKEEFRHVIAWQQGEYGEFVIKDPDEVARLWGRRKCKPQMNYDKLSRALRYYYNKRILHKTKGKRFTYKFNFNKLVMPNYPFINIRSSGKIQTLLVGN
Outline: as §1

ETV3L = target: T7, ETV3L (Homo sapiens, UniProt Q6ZN32 1-361)
T7 sequence: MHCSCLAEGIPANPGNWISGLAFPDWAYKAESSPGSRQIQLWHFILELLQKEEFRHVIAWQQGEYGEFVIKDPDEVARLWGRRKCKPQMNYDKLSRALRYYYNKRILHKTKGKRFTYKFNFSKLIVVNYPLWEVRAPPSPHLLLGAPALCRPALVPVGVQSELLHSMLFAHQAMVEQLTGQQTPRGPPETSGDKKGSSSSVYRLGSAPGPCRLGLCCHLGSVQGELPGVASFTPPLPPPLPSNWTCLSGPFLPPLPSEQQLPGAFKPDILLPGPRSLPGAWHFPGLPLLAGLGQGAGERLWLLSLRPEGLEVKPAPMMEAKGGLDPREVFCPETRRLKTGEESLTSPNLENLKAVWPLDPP
Outline: as §1

GABPA = target: T8, GABPA (Homo sapiens, UniProt Q06546 1-454)
T8 sequence: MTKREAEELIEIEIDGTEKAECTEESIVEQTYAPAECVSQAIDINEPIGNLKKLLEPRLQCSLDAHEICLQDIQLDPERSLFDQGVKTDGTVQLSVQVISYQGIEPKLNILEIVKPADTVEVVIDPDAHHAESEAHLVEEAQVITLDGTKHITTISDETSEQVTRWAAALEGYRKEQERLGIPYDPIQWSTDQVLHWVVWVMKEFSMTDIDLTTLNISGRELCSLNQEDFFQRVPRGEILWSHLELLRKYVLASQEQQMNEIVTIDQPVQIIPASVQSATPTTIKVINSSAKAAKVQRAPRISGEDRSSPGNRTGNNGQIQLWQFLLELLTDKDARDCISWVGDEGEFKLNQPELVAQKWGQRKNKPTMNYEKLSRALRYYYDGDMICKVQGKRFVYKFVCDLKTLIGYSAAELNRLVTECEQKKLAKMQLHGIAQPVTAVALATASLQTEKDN
Outline: as §1

EHF = target: T9, EHF (Homo sapiens, UniProt Q9NZC4 1-300)
T9 sequence: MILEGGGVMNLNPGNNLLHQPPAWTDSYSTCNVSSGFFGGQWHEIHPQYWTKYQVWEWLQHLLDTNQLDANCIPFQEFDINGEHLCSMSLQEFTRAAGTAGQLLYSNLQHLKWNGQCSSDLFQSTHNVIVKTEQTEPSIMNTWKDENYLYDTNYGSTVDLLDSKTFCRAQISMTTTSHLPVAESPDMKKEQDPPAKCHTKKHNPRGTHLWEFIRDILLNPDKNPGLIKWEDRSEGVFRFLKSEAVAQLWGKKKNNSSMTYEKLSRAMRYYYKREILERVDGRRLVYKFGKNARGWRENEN
Outline: as §1

SPI1 = SPI1 (Homo sapiens, UniProt P17947 1-270)
Outline: as §1

ELF3 = target: T10, ELF3 (Homo sapiens, UniProt P78545 1-371)
T10 sequence: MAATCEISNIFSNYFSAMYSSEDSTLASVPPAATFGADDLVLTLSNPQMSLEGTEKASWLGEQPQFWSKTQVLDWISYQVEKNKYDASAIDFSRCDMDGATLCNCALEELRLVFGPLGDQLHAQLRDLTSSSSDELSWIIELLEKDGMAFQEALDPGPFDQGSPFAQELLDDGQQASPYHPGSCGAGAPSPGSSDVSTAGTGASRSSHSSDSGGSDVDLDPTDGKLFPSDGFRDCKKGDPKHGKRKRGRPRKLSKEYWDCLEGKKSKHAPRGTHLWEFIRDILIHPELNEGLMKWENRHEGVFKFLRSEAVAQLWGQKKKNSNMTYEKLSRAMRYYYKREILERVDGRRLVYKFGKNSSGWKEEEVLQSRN
Outline: as §1

Sequence of ETV1 (P50549 whole entry): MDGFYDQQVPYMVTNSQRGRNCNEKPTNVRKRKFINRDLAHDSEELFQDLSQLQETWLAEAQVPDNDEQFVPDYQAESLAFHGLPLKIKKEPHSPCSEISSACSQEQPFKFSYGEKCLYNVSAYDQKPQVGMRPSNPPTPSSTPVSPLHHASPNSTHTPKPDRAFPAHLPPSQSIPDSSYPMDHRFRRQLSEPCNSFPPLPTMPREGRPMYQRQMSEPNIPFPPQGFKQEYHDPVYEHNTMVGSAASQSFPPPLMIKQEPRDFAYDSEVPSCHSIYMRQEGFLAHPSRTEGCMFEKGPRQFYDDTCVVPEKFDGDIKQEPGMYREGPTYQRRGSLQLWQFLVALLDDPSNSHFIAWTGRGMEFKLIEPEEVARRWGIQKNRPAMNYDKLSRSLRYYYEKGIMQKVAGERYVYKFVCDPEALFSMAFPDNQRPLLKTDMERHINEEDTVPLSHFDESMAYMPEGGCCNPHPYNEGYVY

CGGTCC
binding signal (ELK3): 1.03 fold enrichment (6-mer frequency, TF over GST control)
binding signal (FEV): 1.06 fold enrichment (6-mer frequency, TF over GST control)
binding signal (ELK4): 1.08 fold enrichment (6-mer frequency, TF over GST control)
binding signal (SPDEF): 1.04 fold enrichment (6-mer frequency, TF over GST control)

CAACGG
binding signal (ELK4): 1.01 fold enrichment (6-mer frequency, TF over GST control)
binding signal (ETV1): 1.01 fold enrichment (6-mer frequency, TF over GST control)
binding signal (ERF): 1.08 fold enrichment (6-mer frequency, TF over GST control)
binding signal (ETV3): 1.01 fold enrichment (6-mer frequency, TF over GST control)

GTAGCG
binding signal (ELK4): 1.01 fold enrichment (6-mer frequency, TF over GST control)
binding signal (ETV3): 1.01 fold enrichment (6-mer frequency, TF over GST control)

GCGCAC
binding signal (ELK4): 1.07 fold enrichment (6-mer frequency, TF over GST control)
binding signal (ETV3L): 1.03 fold enrichment (6-mer frequency, TF over GST control)

GTGCAA
binding signal (GABPA): 1.02 fold enrichment (6-mer frequency, TF over GST control)
binding signal (EHF): 1 fold enrichment (6-mer frequency, TF over GST control)
binding signal (SPI1): 1.06 fold enrichment (6-mer frequency, TF over GST control)
binding signal (ELK4): 1.05 fold enrichment (6-mer frequency, TF over GST control)
binding signal (ELF3): 1.07 fold enrichment (6-mer frequency, TF over GST control)
binding signal (ETV1): 1.05 fold enrichment (6-mer frequency, TF over GST control)

GTTGTG
binding signal (ELK4): 1.07 fold enrichment (6-mer frequency, TF over GST control)
binding signal (ETV3L): 1.02 fold enrichment (6-mer frequency, TF over GST control)
